{"source": "PubChem BioAssay (EPA / NIEHS)", "note": "Inconclusive results are not listed. Active and inactive are the calls of the source. Rule for the calls: active = hit-call score of the fitted dose curve at least 0.9, where 1 is the maximum; inconclusive = response in the unintended direction; inactive = score below 0.9.", "data": [{"target": "Nuclear receptor subfamily 1 group I member 3 (Homo sapiens) (UniProt Q14994)", "sequence (Q14994 whole entry, looked up)": "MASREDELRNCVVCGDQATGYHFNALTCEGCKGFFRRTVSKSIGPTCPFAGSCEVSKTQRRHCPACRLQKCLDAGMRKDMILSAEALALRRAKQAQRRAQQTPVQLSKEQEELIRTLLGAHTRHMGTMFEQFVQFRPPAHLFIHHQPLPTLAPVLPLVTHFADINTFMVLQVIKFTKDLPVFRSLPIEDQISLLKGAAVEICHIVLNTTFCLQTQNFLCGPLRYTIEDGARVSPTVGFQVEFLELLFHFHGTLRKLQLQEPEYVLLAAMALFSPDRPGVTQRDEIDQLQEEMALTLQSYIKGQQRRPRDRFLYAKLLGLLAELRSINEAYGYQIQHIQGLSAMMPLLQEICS", "assay": "ATG_CAR_TRANS: Attagene TRANS-FACTORIAL HepG2 Assay for human Constitutive Androstane Receptor (CAR) (AID 2282969);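 note: activators raise reporter mRNA above DMSO so AC50 marks induction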", "details": "HepG2 Attagene TRANS-FACTORIAL CAR reporter", "method": "ATG_TRANS is a cell-based, multiplexed-readout assay that uses HepG2, a human liver cell line, with measurements taken at 24 hours after chemical dosing in a 24-well plate.ATG_CAR_TRANS is one of 30 assay component(s) measured or calculated from the ATG_TRANS assay. It is designed to make measurements of mRNA induction, a form of inducible reporter, as detected with fluorescence intensity signals by Reverse transcription polymerase chain reaction (RT-PCR) and Capillary electrophoresis technology.Data from the assay component ATG_CAR_TRANS was analyzed into 1 assay endpoint. This assay endpoint, ATG_CAR_TRANS, was analyzed in the positive analysis fitting direction relative to DMSO as the negative control and baseline of activity. Using a type of inducible reporter, measures of mRNA for gain-of-signal activity can be used to understand the reporter gene at the transcription factor-level as they relate to the gene NR1I3. Furthermore, this assay endpoint can be referred to as a primary readout, because this assay has produced multiple assay endpoints where this one serves a reporter gene function. To generalize the intended target to other relatable targets, this assay endpoint is annotated to the nuclear receptor intended target family, where the subfamily is non-steroidal.\nHuman liver HepG2 cells are transiently transfected with multiple reporter transcription units (MRTUs) in 6-well plates using FuGene 6 reagent (Roche; 3 ml FuGene/1 mg DNA). The MRTU constructs are regulated by a cis-regulating element (promoter). […] A major difference between the CIS and TRANS system is that in CIS activities of endogenous TFs are measured, whereas the TRANS assay evaluates changes in activities of exogenous, chimeric NR-Gal4 proteins. […] At the end of 24 hour incubation, total RNA was isolated using TriZol reagent (Invitrogen). The isolated RNA is then reverse-transcribed using oligo(dT) primer and Mo-MLV reverse transcriptase (Invitrogen) with DNAse I (Ambion) treatment for 30 min. The one-tenth of the produced cDNA was amplified by PCR using Taq DNA polymerase (Invitrogen) and two reporter sequence-specific primers. The PCR products were fluorescently labeled by primer extension with 6-arboxyfluorescein (6-FAM) 5'-labeled reporter sequence-specific primer (2 min at 95 C, 20 s at 68 C and 10 min at 72 C) and these products were digested with 5U of HpaI (New England Biolabs) for 2h at 37 C. The fragments were purified using Qiaquick PCR columns (Qiagen), analyzed on an ABI 3130xL genetic analyzer (Applied Biosystems) with peak positions identified by using a set of X-rhodamine (ROX)-labeled MapMarker1000 molecular weight standards (BioVentures). The raw capillary electrophoresis data was processed using Attagraph software (Attagene).", "values": [{"smiles": "CC(=O)CCC(C)C", "outcome": "inactive"}, {"smiles": "CN(N=O)C(=O)N[C@@H]1[C@@H](O)[C@H](O)[C@@H](CO)O[C@@H]1O", "outcome": "inactive"}, {"smiles": "CCc1cc(Cc2cc(CC)c(N)c(CC)c2)cc(CC)c1N", "outcome": "inactive"}, {"smiles": "CC(C)Nc1ccc(NC(C)C)c2c1C(=O)c1ccccc1C2=O", "outcome": "inactive"}, {"smiles": "CCc1ccc(C)nc1", "outcome": "inactive"}, {"smiles": "O=S(=O)(O)c1ccc(Cl)cc1", "outcome": "inactive"}, {"smiles": "Cc1cc(C)c(O)c(C(C)(C)C)c1", "outcome": "inactive"}, {"smiles": "CCC/C=C/CO", "outcome": "inactive"}, {"smiles": "CCCCC(CC)COC(=O)c1ccc(N(C)C)cc1", "note": "(stereo not given)", "outcome": "inactive"}, {"smiles": "CC1CCCCC1", "outcome": "inactive"}, {"smiles": "O=C=NCc1cccc(CN=C=O)c1", "outcome": "inactive"}, {"smiles": "O=C(O)CCC(F)(F)C(F)(F)C(F)(F)F", "outcome": "inactive"}, {"smiles": "Cc1ccc(O)cn1", "outcome": "inactive"}, {"smiles": "CCC(=O)OC(C)c1ccccc1", "note": "(stereo not given)", "outcome": "inactive"}, {"smiles": "Cc1ccc(O)c(-n2nc3ccccc3n2)c1", "outcome": "inactive"}, {"smiles": "CC(C)OC(=O)COc1ccc(Cl)cc1Cl", "outcome": "inactive"}, {"smiles": "CC1=CCC(=O)O1", "outcome": "inactive"}, {"smiles": "O=C1c2c(O)ccc(Nc3ccc(CCO)cc3)c2C(=O)c2c([N+](=O)[O-])ccc(O)c21", "outcome": "inactive"}, {"smiles": "CC1=CCC2C(=O)OC(=O)C2C1", "note": "(stereo not given)", "outcome": "inactive"}, {"smiles": "CC(C)(C)C(=O)C1C(=O)c2ccccc2C1=O", "outcome": "inactive"}, {"smiles": "NS(=O)(=O)C(F)(F)C(F)(F)C(F)(F)C(F)(F)C(F)(F)C(F)(F)F", "outcome": "inactive"}, {"smiles": "Cc1ccc([N+](=O)[O-])c(C)c1", "outcome": "inactive"}, {"smiles": "CCN(CC)c1ccc(C=O)cc1", "outcome": "inactive"}, {"smiles": "N#Cc1ccccc1O", "outcome": "inactive"}, {"smiles": "CCCCOC(=O)C(C)O", "note": "(stereo not given)", "outcome": "inactive"}, {"smiles": "CC(O)C#CC(C)O", "note": "(stereo not given)", "AC50": "99.5 µM (active)"}, {"smiles": "O=C(O)C(F)(F)C(F)(F)C(F)(F)OC(F)(F)F", "outcome": "inactive"}, {"smiles": "O=C(c1ccccc1)c1ccc(O)cc1O", "outcome": "inactive"}, {"smiles": "CC(C)(C)c1cc(CCC(=O)OCC(COC(=O)CCc2cc(C(C)(C)C)c(O)c(C(C)(C)C)c2)(COC(=O)CCc2cc(C(C)(C)C)c(O)c(C(C)(C)C)c2)COC(=O)CCc2cc(C(C)(C)C)c(O)c(C(C)(C)C)c2)cc(C(C)(C)C)c1O", "outcome": "inactive"}, {"smiles": "O=C(c1ccccc1)c1ccc(Cl)cc1", "outcome": "inactive"}, {"smiles": "C[C@]12CC[C@H]3C(=CCc4cc(O)ccc43)[C@@H]1CCC2=O", "outcome": "inactive"}, {"smiles": "C=C(C)CCCC", "outcome": "inactive"}, {"smiles": "Nc1cccnc1N", "outcome": "inactive"}, {"smiles": "CCCCCCCCn1sc(Cl)c(Cl)c1=O", "outcome": "inactive"}, {"smiles": "Cc1cnccn1", "outcome": "inactive"}, {"smiles": "CC(C)=CCCC(C)O", "note": "(stereo not given)", "outcome": "inactive"}, {"smiles": "CCn1c2ccccc2c2ccccc21", "outcome": "inactive"}, {"smiles": "C=CC(=O)OCC(F)(F)C(F)(F)C(F)(F)C(F)(F)C(F)(F)C(F)(F)C(F)(F)C(F)F", "outcome": "inactive"}, {"smiles": "Cc1cc(=O)[nH]c(C(C)C)n1", "outcome": "inactive"}, {"smiles": "O=S(=O)(OCC(F)(F)F)C(F)(F)C(F)(F)C(F)(F)C(F)(F)F", "outcome": "inactive"}]}]}
